# Inconclusive results are not listed. Where a call stands in place of a potency, no number is given. Active and inactive are the calls of the source. Calls come from the whole dose curve; as a rule, active = well fitted inhibition curve with a large enough effect in the repeat runs; inconclusive = weak or mixed curves; inactive = no such curve, though single readings can be large or run the other way.
# Target: Cytochrome P450 2C9 (Homo sapiens) (UniProt P11712)
# Experiment: Cytochrome P450 Family 2 Subfamily C Member 9 (CYP2C9) small molecule antagonists: luciferase reporter qHTS assay (AID 1671198); note: nearly all actives have a fitted effect of over 50% in size
# Conditions: P450-Glo CYP2C9 enzyme assay, luciferin luminescence; series mostly up to 115 µM
# Description: U.S. Tox21 Program National Center for Advancing Translational Sciences [NCATS] U.S. Environmental Protection Agency [EPA] National Institutes of Environmental Health Sciences [NIEHS] National Toxicology Program [NTP] U.S. Food and Drug Administration [FDA] Tox21 Assay Overview: Cytochrome P450 (CYP) enzymes are membrane-bound hemeproteins that play a key role in metabolism of drugs and xenobiotics. Evaluation of the effect of chemicals on CYP isozymes is useful to minimize the adverse drug reactions and toxicities in drug development process. Tox21 chemicals were tested for their effect on CYP enzyme activities by using P450-Glo (TM) screening systems (Promega Corporation, Madison, WI). These systems provide a luminescent method containing proluciferin substrates and are converted to luciferin products by CYP isozymes. The luciferin products formed are detected with a luciferin detection reagent, and the amount of light produced is proportional to CYP activity. P450-Glo (TM) CYP2C9 screening system (Catalog. No. V9790) was used to detect the compounds that interfere in CYP2C9 activity.
# Tox21 Assay Protocol Summary: Two ul of enzyme-substrate mix was dispensed into medium binding white/solid 1536-well plates (Greiner Bio-One North America Inc., Monroe, NC) using a BioRaptr Flying Reagent Dispenser (FRD, Beckman Coulter, Brea, CA). […] The assay plates were incubated at room temperature for 10 min. Then 2 ul of NADPH regeneration solution was added to each well of the assay plates using an FRD and incubated at 37C for 1 h. The reaction was stopped by adding 4 ul of detection reagent using an FRD and after 20 min incubation at room temperature the luminescence signal was measured using a ViewLux plate reader (Perkin Elmer, Shelton, CT). Data were expressed as relative luminescence units.
# Potency is the fitted concentration of half-maximal effect.
# Cytochrome P450 2C9 (Homo sapiens), sequence (P11712 whole entry, looked up): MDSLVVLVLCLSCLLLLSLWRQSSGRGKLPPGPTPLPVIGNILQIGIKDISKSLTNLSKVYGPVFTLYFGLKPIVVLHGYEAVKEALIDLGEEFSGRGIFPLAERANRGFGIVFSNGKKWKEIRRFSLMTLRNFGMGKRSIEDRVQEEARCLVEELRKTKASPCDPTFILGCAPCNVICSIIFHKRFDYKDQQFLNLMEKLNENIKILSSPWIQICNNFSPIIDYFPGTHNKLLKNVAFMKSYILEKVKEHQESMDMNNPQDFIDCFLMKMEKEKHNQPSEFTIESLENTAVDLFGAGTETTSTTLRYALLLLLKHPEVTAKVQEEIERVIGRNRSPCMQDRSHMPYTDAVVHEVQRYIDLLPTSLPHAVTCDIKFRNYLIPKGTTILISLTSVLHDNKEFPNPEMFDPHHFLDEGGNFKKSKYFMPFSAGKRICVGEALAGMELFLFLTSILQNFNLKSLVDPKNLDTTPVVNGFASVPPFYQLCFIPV
row,Structure (SMILES),Potency
1,c1cc[n+]2c(c1)-c1cccc[n+]1CC2,inactive
2,CC1(C)[C@H](/C=C2\CCSC2=O)[C@@H]1C(=O)OCc1coc(Cc2ccccc2)c1,1.26 µM (active)
3,CC[C@H](C)[C@H]1O[C@]2(C=C[C@@H]1C)C[C@@H]1C[C@@H](C/C=C(\C)[C@@H](O[C@H]3C[C@H](OC)[C@@H](O[C@H]4C[C@H](OC)[C@@H](NC)[C@H](C)O4)[C@H](C)O3)[C@@H](C)/C=C/C=C3\CO[C@@H]4[C@H](O)C(C)=C[C@@H](C(=O)O1)[C@]34O)O2,35.6 µM (active)
4,CC#C[C@]1(O)CC[C@H]2[C@@H]3C[C@H](C)C4=CC(=O)CC[C@]4(C)[C@H]3CC[C@@]21C,17.4 µM (active)
5,CC(C)N(C(=O)SC/C(Cl)=C/Cl)C(C)C,31.9 µM (active)
6,C[C@H]1[C@H](c2ccc(Cl)cc2)SC(=O)N1C(=O)NC1CCCCC1,10 µM (active)
7,CN=C=O,inactive
8,CO/N=C(\C(=O)OC)c1ccccc1CO/N=C(\C)c1cccc(C(F)(F)F)c1,8.94 µM (active)
9,CC(C)Br,40 µM (active)
10,CCCCC(CC)COC(=O)OOC(C)(C)C (stereo not given),inactive
11,CCc1cccc(C)c1N(C(=O)CCl)[C@@H](C)COC,17.8 µM (active)
12,CCCN,inactive
13,CCOP(=S)(OCC)SC(CCl)N1C(=O)c2ccccc2C1=O (stereo not given),1.12 µM (active)
14,O=NN(CCO)CCO,inactive
15,CCCCON=O,inactive
16,CC(Cc1ccc(O)cc1)NCC(O)c1cc(O)cc(O)c1 (stereo not given),inactive
17,COc1nc(C)nc(NC(=O)NS(=O)(=O)c2ccccc2Cl)n1,inactive
18,CCC(OC(C)=O)C(CC(C)NC)(c1ccccc1)c1ccccc1 (stereo not given),inactive
19,ClC(Cl)C(Cl)(Cl)Cl,inactive
20,COc1cnc(OC)n2nc(NS(=O)(=O)c3c(OCC(F)F)cccc3C(F)(F)F)nc12,35.6 µM (active)

row,Structure (SMILES),Potency
1,CSC(C)(C)/C=N/O,inactive
2,C=CC(=O)[O][Sn]([CH2]CCC)([CH2]CCC)[CH2]CCC,12.6 µM (active)
3,Cc1c([N+](=O)[O-])c(C)c([N+](=O)[O-])c(C(C)(C)C)c1[N+](=O)[O-],inactive
4,O=C(NC(=O)c1c(F)cccc1F)Nc1ccc(Oc2ccc(C(F)(F)F)cc2Cl)cc1F,25.2 µM (active)
5,CCCCN(CCCC)C(=S)[S-].CCCCN(CCCC)C(=S)[S-].[Ni+2],inactive
6,BrCC(Br)(Br)Br,inactive
7,CN1C2CCC(C)(C)C1CC(OC(=O)C(O)(c1cccs1)c1cccs1)C2 (stereo not given),inactive
8,Oc1ccc([C@H]2CNCc3c2ccc(O)c3O)cc1O,13.8 µM (active)
9,COc1ccc2c(c1OC)C(=O)O[C@@H]2[C@H]1c2cc3c(cc2CCN1C)OCO3,5.58 µM (active)
10,CC(C)=CC1C(C(=O)OC(C#N)c2cccc(Oc3ccccc3)c2)C1(C)C (stereo not given),10 µM (active)
11,COCCC#N,inactive
12,O=[N+]([O-])c1ccccc1-c1ccccc1,25.2 µM (active)
13,ClC1=C(Cl)[C@]2(Cl)[C@H]3[C@H]([C@@H]4C=C[C@H]3C4)[C@@]1(Cl)C2(Cl)Cl,inactive
14,O=[N+]([O-])C(Br)Br,inactive
15,[Cl][Hg][c]1ccccc1,3.99 µM (active)
16,Oc1cccc(Cl)c1Cl,inactive
17,O=[N+]([O-])c1cc(C(F)(F)F)c(Cl)c([N+](=O)[O-])c1Nc1ncc(C(F)(F)F)cc1Cl,0.564 µM (active)
18,S=C=NCCc1ccccc1,17.9 µM (active)
19,Cc1ccc(C)c2ccccc12,inactive
20,C[N+]1(C)[C@@H]2CC[C@H]1CC(OC(=O)C(CO)c1ccccc1)C2 (stereo not given in full),inactive

# From PubChem BioAssay (Tox21)
